This is an account of results in paper PMC7862700, “An all-to-all approach to the identification of sequence-specific readers for epigenetic DNA modifications on cytosine”.

Holding throughout (assay): DAPPL (digital affinity profiling via proximity ligation, sequencing); 10 mM Tris-HCl pH 7.5, 50 mM NaCl, 1 mM DTT, 4% glycerol, room temperature, 30 min; GST-TFs on glutathione beads, 16-mer random dsDNA library, 0.1% formaldehyde crosslink after washing; high values mean tight binding
Settings in all cases: protein: recombinant; tags: N-terminal GST; dsDNA, one strand shown

The target in one assay is T1, ELK1 (Homo sapiens, UniProt P19419 1-428).
T1 sequence: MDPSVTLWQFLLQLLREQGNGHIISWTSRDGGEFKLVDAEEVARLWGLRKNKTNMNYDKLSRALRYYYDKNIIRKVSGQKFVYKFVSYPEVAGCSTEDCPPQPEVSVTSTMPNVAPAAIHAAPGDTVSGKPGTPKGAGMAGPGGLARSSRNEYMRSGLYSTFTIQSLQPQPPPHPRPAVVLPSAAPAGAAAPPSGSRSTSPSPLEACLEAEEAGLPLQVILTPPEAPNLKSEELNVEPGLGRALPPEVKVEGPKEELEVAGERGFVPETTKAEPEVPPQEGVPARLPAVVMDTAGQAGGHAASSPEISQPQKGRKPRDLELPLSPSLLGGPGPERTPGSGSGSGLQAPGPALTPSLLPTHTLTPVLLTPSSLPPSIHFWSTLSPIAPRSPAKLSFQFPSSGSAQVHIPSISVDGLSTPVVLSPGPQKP
An outline of the steps:
(§1)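 A tag-only sample was pooled with DNA-barcoded human transcription factors that had been expressed in yeast as GST fusions and captured on glutathione beads. The pools were incubated for 30 min at room temperature with 200 nmole of a random double-stranded 16-mer DNA library in Tris/NaCl/DTT/glycerol buffer, then washed, crosslinked with 0.1% formaldehyde, proximity-ligated (BsaI/T4 ligase, 1 h, 37 °C), PCR-amplified and sequenced on an Illumina NextSeq500. Binding signal is each hexamer's read frequency for a factor divided by its frequency for the tag-only sample.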

The target in the next assay is T2, GABPA (Homo sapiens, UniProt Q06546 1-454).
T2 sequence: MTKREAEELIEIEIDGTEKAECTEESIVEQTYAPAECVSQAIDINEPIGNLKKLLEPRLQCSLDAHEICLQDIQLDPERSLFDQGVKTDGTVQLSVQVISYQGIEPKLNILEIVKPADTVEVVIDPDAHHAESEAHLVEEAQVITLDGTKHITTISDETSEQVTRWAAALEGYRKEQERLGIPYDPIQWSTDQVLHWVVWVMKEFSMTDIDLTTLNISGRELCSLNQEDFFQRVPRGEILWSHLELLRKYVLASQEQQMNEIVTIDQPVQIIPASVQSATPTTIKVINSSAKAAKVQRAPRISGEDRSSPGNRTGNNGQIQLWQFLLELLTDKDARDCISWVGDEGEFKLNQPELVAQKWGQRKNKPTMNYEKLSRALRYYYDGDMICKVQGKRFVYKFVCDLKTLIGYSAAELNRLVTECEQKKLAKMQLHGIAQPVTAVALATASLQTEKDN
An outline of the steps: as §1

Another assay concerns the target T3, ERG (Homo sapiens, UniProt P11308 1-479).
T3 sequence: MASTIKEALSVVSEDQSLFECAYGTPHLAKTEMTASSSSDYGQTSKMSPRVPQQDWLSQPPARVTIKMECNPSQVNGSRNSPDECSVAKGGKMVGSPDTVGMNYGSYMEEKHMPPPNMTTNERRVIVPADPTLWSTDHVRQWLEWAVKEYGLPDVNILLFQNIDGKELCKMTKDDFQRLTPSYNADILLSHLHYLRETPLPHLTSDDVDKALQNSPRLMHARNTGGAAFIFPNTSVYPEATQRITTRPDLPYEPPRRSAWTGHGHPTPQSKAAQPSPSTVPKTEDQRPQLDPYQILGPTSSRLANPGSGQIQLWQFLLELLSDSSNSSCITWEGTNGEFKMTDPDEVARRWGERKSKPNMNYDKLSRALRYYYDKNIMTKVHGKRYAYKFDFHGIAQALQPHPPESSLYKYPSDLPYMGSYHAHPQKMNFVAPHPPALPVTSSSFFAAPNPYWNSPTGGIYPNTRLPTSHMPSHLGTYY
An outline of the steps: as §1

The target in another assay is ELF1 (Homo sapiens, UniProt P32519 1-619). An outline of the steps:
as §1

The next assay has as its target SPIB (Homo sapiens, UniProt Q01892 1-262). An outline of the steps:
as §1

The target in the next assay is T4, SPIC (Homo sapiens, UniProt Q8N5J4 1-248).
T4 sequence: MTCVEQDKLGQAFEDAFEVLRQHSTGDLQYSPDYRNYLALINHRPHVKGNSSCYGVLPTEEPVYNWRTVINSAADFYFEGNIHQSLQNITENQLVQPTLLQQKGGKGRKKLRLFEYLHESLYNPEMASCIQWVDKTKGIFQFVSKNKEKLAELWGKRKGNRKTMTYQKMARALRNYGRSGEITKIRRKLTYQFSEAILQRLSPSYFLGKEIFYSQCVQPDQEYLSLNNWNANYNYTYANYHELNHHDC
The gist of the method:
as §1

A further assay deals with ELF4 (Homo sapiens, UniProt Q99607 1-663). The gist of the method: as §1
In a further assay the target is T5, ELK4 (Homo sapiens, UniProt P28324-2 1-405).
T5 sequence: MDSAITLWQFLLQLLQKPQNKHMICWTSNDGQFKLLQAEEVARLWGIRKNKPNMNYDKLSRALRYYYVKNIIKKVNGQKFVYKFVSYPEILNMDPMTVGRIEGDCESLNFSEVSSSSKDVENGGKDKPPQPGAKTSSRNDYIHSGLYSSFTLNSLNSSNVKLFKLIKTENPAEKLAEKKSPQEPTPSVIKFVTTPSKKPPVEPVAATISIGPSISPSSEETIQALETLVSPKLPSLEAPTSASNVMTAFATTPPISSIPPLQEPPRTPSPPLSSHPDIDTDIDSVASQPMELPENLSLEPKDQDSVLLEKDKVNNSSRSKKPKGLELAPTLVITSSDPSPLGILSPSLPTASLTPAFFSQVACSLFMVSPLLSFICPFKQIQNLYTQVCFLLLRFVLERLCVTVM
The gist of the method:
as §1

Another assay has as its target T6, ELF3 (Homo sapiens, UniProt P78545 1-371).
T6 sequence: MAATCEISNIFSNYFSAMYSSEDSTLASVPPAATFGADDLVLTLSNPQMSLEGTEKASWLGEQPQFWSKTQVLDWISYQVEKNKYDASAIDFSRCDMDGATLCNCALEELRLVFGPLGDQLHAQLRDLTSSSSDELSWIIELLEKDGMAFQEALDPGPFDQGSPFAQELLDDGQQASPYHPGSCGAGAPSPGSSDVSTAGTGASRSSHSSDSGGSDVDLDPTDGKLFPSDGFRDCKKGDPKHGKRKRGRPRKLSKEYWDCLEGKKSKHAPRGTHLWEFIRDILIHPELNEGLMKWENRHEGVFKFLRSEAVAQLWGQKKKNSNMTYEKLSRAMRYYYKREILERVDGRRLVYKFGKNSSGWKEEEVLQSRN
The gist of the method: as §1

In a further assay the target is ETV1 (Homo sapiens, UniProt P50549 1-477). An outline of the steps:
as §1

Another assay deals with T7, ERF (Homo sapiens, UniProt P50548 1-548).
T7 sequence: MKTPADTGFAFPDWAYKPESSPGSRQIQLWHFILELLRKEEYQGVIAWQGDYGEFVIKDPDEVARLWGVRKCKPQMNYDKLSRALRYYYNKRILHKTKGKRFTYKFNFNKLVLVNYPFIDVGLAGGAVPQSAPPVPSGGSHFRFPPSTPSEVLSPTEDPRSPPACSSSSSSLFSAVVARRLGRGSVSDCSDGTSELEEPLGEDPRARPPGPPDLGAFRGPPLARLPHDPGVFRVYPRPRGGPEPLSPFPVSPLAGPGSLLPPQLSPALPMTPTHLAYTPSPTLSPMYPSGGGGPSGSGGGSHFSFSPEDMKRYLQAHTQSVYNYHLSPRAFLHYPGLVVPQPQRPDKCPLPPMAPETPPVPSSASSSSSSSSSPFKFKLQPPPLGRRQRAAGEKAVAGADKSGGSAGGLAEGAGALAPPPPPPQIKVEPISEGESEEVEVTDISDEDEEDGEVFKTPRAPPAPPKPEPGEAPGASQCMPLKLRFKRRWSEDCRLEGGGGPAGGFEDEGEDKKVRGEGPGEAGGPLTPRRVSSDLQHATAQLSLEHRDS
The gist of the method: as §1

A further assay addresses T8, ETV3L (Homo sapiens, UniProt Q6ZN32 1-361).
T8 sequence: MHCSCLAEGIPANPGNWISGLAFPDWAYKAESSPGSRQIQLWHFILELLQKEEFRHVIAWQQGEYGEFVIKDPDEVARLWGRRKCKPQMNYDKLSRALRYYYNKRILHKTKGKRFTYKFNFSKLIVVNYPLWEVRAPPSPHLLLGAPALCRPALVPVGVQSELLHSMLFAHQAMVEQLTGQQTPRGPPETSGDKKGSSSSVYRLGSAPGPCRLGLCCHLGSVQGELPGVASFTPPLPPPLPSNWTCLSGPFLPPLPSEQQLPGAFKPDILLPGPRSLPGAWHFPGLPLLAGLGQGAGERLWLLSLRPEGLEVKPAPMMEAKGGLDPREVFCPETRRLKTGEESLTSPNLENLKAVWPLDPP
The gist of the method: as §1

In a further assay the target is T9, ETS2 (Homo sapiens, UniProt P15036 1-469).
T9 sequence: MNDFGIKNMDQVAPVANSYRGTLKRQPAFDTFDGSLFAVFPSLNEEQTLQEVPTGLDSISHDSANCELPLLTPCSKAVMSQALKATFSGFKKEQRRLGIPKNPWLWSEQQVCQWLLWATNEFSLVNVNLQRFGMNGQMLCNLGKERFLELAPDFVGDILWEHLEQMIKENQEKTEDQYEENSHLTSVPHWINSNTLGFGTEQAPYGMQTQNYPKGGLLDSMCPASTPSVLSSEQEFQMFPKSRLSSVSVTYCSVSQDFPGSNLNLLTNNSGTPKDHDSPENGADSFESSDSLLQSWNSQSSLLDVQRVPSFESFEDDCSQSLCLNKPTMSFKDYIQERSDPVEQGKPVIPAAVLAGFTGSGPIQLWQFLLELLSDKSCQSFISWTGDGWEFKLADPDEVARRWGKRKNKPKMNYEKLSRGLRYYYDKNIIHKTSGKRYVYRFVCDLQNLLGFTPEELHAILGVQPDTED
An outline of the steps: as §1

The target in the next assay is T10, ETV7 (Homo sapiens, UniProt Q9Y603 1-341).
T10 sequence: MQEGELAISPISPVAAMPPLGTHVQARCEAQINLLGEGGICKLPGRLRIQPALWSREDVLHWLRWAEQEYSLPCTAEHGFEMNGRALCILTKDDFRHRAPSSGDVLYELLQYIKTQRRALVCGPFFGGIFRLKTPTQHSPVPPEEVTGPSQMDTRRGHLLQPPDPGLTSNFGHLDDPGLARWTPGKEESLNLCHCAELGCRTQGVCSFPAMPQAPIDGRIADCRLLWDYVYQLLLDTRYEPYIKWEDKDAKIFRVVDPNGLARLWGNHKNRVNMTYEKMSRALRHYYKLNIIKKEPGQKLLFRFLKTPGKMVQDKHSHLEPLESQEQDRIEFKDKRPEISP
The gist of the method:
as §1

For a further assay, the target named is T11, ETV3 (Homo sapiens, UniProt P41162-2 1-143).
T11 sequence: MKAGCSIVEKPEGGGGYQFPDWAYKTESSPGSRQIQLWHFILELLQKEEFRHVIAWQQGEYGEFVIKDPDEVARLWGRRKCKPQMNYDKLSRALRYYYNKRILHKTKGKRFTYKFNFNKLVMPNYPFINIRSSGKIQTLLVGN
An outline of the steps:
as §1

The target in the next assay is ETV6 (Homo sapiens, UniProt P41212 1-452). The gist of the method:
as §1

Sequence of SPIB (Q01892 whole entry): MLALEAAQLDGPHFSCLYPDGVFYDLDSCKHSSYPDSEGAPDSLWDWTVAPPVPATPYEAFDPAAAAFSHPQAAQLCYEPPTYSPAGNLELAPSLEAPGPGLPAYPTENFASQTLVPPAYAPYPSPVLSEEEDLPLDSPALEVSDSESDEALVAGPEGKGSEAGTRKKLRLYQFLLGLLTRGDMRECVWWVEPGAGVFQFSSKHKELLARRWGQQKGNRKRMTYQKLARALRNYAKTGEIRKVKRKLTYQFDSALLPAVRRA
Sequence of ETV1 (P50549 whole entry): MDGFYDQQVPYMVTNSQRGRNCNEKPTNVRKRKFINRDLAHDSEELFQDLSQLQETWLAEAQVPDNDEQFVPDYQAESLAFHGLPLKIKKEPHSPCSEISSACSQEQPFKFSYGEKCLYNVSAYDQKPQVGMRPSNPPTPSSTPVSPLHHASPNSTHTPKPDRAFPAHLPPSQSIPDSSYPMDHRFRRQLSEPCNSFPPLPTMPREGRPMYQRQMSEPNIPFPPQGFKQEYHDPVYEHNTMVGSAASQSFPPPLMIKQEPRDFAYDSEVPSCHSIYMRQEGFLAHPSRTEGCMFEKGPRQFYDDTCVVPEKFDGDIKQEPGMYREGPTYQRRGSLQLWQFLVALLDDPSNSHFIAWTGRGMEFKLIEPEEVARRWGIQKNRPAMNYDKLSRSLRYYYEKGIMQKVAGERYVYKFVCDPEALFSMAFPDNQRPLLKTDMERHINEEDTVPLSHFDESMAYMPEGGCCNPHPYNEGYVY
Sequence of ELF4 (Q99607 whole entry): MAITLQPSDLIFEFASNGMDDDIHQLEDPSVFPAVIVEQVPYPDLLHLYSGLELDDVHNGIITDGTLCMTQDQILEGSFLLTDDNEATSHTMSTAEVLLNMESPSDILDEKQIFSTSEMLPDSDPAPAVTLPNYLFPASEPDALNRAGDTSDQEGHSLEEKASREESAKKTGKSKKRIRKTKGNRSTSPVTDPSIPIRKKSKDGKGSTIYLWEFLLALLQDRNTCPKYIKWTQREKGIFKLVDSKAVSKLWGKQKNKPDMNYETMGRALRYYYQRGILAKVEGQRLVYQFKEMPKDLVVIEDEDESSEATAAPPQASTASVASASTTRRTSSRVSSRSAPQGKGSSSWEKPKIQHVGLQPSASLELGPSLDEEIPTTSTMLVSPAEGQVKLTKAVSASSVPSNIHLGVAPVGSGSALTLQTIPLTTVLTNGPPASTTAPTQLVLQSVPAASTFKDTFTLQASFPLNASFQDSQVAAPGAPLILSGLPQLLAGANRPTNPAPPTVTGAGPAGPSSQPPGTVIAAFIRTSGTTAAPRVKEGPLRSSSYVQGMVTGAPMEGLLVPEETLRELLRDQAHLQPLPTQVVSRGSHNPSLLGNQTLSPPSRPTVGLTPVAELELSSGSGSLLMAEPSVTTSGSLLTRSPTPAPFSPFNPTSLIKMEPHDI
Sequence of ELF1 (P32519 whole entry): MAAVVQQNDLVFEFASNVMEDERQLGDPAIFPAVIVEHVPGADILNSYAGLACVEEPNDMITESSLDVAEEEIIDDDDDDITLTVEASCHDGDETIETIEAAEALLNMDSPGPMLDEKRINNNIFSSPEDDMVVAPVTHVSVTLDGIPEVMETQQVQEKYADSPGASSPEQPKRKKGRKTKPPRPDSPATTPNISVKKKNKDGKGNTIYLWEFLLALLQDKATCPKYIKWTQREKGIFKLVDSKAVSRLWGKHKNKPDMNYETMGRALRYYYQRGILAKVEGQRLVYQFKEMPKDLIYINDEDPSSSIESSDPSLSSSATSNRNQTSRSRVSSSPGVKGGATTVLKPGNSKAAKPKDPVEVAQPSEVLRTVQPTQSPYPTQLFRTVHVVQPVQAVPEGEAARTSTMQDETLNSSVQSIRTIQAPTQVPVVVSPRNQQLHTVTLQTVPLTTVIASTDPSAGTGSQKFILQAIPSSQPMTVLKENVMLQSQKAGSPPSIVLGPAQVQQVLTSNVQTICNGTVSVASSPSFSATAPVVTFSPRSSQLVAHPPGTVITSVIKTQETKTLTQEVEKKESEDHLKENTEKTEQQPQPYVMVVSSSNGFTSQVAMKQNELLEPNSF
Sequence of ETV6 (P41212 whole entry): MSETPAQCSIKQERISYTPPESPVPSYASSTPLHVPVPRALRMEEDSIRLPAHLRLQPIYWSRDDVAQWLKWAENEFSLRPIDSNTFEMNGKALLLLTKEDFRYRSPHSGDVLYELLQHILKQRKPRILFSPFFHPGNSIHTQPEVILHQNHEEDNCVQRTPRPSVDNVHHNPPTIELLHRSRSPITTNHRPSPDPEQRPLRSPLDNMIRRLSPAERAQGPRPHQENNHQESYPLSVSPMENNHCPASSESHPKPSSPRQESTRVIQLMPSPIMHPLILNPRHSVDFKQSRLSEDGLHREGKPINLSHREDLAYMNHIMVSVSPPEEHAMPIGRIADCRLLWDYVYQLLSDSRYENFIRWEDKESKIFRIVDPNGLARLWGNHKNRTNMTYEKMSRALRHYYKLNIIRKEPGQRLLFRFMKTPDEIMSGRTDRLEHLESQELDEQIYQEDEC

Take TCAATC: the binding signal in the assay with ELK1 was 1.08 fold enrichment (6-mer frequency, TF over GST control); with GABPA it was 1.13 fold enrichment (6-mer frequency, TF over GST control); in the assay with ERG, 1.04 fold enrichment (6-mer frequency, TF over GST control); with ELF1 it was 1.07 fold enrichment (6-mer frequency, TF over GST control); with SPIB, 1.04 fold enrichment (6-mer frequency, TF over GST control); with SPIC it was 1.1 fold enrichment (6-mer frequency, TF over GST control). Besides, the binding signal is 1.06 fold enrichment (6-mer frequency, TF over GST control) with ELF4; 1.03 fold enrichment (6-mer frequency, TF over GST control) with ELK4; 1.09 fold enrichment (6-mer frequency, TF over GST control) in the assay with ELF3; 1.04 fold enrichment (6-mer frequency, TF over GST control) with ETV1; 1.09 fold enrichment (6-mer frequency, TF over GST control) in the assay with ERF; 1.05 fold enrichment (6-mer frequency, TF over GST control) with ETV3L. The binding signal with ETS2 was 1.04 fold enrichment (6-mer frequency, TF over GST control); with ETV7, 1.01 fold enrichment (6-mer frequency, TF over GST control); with ETV3, 1.01 fold enrichment (6-mer frequency, TF over GST control); with ETV6 it was 1.06 fold enrichment (6-mer frequency, TF over GST control).
